Measurements: PubChem BioAssay (Tox21)
Inconclusive results are not listed. Where a call stands in place of a potency, no number is given. Some structures have more than one record in an assay (separate samples or runs), and their calls can disagree. Activity calls are given as the source filed them. Calls come from the whole dose curve; as a rule, active = well fitted curve in the direction sought with a large enough effect in the repeat runs; inconclusive = weak or mixed curves; inactive = no such curve, though single readings can be large; an effect the other way counts as inactive or inconclusive.

What was measured:
[1] = A CellTox Green Cytotoxicity Assay to monitor cytotoxicity in HepG2 cells - 0 hour (AID 1224882); note: nearly all actives have a fitted effect of over 35% in size; note: potency is the fitted concentration of half-maximal effect
How it was run: (§1)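 Using 1536-well format, dye-containing HepG2 suspension was seeded, allowed 5 h at 37 C/5% CO2, dosed by pintool with compounds, positive and negative controls, and imaged for fluorescence across 40 h.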

[2] = A CellTox Green Cytotoxicity Assay to monitor cytotoxicity in HepG2 cells - 32 hour (AID 1224883); note: nearly all actives have a fitted effect of over 50% in size; note: potency is the fitted concentration of half-maximal effect
How it was run: as §1

[3] = A CellTox Green Cytotoxicity Assay to monitor cytotoxicity in HEK293 cells - 8 hour (AID 1224884); note: nearly all actives have a fitted effect of over 35% in size
How it was run: (§2)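 Fluorescence intensity, read at 0, 8, 16, 24, 32 and 40 h of compound treatment, reflected dye binding to DNA of dead HEK293 cells; compounds (23 nL, DMSO) were added 5 h after plating cells with reagent.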

[4] = qHTS RealTime-Glo MT Cell Viability Assay in HepG2 cells - 16 hour (AID 1224885); note: nearly all actives have a fitted effect of over 50% in size
How it was run: (§3)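 HepG2 cells were seeded at 600 cells/well together with NanoLuc luciferase and a cell-permeant prosubstrate, preincubated 5 h at 37 C/5% CO2, then pin-dosed with compounds in DMSO. Nonlytic luminescence from viable cells was read at each time point.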

[5] = qHTS RealTime-Glo MT Cell Viability Assay in HEK293 cells - 24 hour (AID 1224886); note: nearly all actives have a fitted effect of over 50% in size; note: potency is the fitted concentration of half-maximal effect; for activity change, negative = cytotoxicity: top concentration of the series differs between compounds
How it was run: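 HEK293 cells were seeded at 600 cells/well together with NanoLuc luciferase and cell-permeant prosubstrate, preincubated 5 h at 37 C/5% CO2, then given compound in DMSO by pintool. Luminescence from viable-cell prosubstrate reduction was read repeatedly over 40 h.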

[6] = A CellTox Green Cytotoxicity Assay to monitor cytotoxicity in HEK293 cells - 16 hour (AID 1224888); note: nearly all actives have a fitted effect of over 35% in size; note: potency is the fitted concentration of half-maximal effect
How it was run: as §2

[7] = qHTS RealTime-Glo MT Cell Viability Assay in HepG2 cells - 0 hour (AID 1224889); note: nearly all actives have a fitted effect of over 50% in size
How it was run: as §3

[8] = A CellTox Green Cytotoxicity Assay to monitor cytotoxicity in HepG2 cells - 8 hour (AID 1224890); note: nearly all actives have a fitted effect of over 45% in size; note: potency is the fitted concentration of half-maximal effect
How it was run: as §1

[9] = qHTS RealTime-Glo MT Cell Viability Assay in HEK293 cells - 8 hour (AID 1224887); note: nearly all actives have a fitted effect of over 50% in size; note: potency is the fitted concentration of half-maximal effect; for activity change, negative = cytotoxicity: top concentration of the series differs between compounds
How it was run: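 Viable HEK293 cells reduce a cell-permeant prosubstrate; the product diffuses out and is consumed by NanoLuc in the medium to give light. Compounds went in after a 5 h incubation and plates were read over the treatment course.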

Compound | Potency [1] | Potency [2] | Potency [3] | Potency [4] | Potency [5] | Potency [6] | Potency [7] | Potency [8] | cytotoxicity [1] | cytotoxicity increase [2] | cytotoxicity increase [3] | activity change, negative = cytotoxic [4] | activity change [6] | activity change, negative = cytotoxicity [7] | Potency [9]
CCCCCCCC(=O)Oc1c(Br)cc(C#N)cc1Br | inactive | inactive | inactive | inactive | 38.8 µM (active) | inactive | inactive | inactive | – | – | – | – | – | – | –
CCCCCCCCCCCCCCN(C)C | – | – | – | – | – | – | – | – | -1.15% [at 15.8 µM] (inactive) | -7.28% [at 15.8 µM] (inactive) | -28% [at 15.8 µM] (inactive) | -0.238% [at 15.8 µM] (inactive) | -30.9% [at 15.8 µM, stronger effect = higher value] (inactive) | -19.6% [at 15.8 µM] (inactive) | –
CC(C)COC(=O)c1ccc(O)cc1 | inactive | – | inactive | inactive | – | – | inactive | inactive | – | – | – | – | – | – | –
CC(C)(O)c1coc(S(=O)(=O)NC(=O)Nc2c3c(cc4c2CCC4)CCC3)c1 | inactive | – | inactive | inactive | inactive | inactive | inactive | inactive | – | – | – | – | – | – | inactive
COc1cc(NC(C)CCCN)c2ncccc2c1 (configuration not stated) | inactive | inactive | – | inactive | inactive | inactive | inactive | inactive | – | – | – | – | – | – | –
C=Cc1ccc(OC(C)=O)cc1 | inactive | inactive | – | inactive | – | inactive | inactive | inactive | – | – | – | – | – | – | inactive
CC1C(C)(C)C2=C(C(=O)CCC2)C1(C)C (configuration not stated) | inactive | – | inactive | inactive | inactive | inactive | inactive | – | – | – | – | – | – | – | inactive
CC(CN(CCN(CC(C)OCCO)CC(C)OCCO)CC(C)OCCO)OCCO (configuration not stated) | inactive | – | inactive | inactive | 23.7 µM (active) | inactive | inactive | inactive | – | – | – | – | – | – | –
O=C(O)c1ccc(O)cc1O | inactive | inactive | inactive | inactive | inactive | inactive | inactive | inactive | – | – | – | – | – | – | inactive
CCCCC(CC)COS(=O)(=O)O (configuration not stated) | inactive | inactive | – | inactive | inactive | – | inactive | inactive | – | – | – | – | – | – | inactive
C=CCOC(=O)COCCC(C)C | inactive | inactive | – | inactive | inactive | inactive | inactive | inactive | – | – | – | – | – | – | inactive
CC1=CC[C@@]23C[C@@H]1C(C)(C)[C@@H]2CC[C@H]3C | inactive | – | inactive | inactive | inactive | inactive | – | – | – | – | – | – | – | – | inactive
CC(C)(C)CCCCCCOC(=O)c1ccccc1C(=O)OCCCCCCC(C)(C)C | inactive | inactive | inactive | inactive | inactive | inactive | inactive | inactive | – | – | – | – | – | – | inactive
O=C1OC(=O)c2c(Br)c(Br)c(Br)c(Br)c21 | inactive | inactive | inactive | inactive | inactive | inactive | inactive | inactive | – | – | – | – | – | – | inactive
Cc1ccc(Cl)cc1N | inactive | inactive | inactive | inactive | inactive | inactive | inactive | inactive | – | – | – | – | – | – | inactive
CCCCCCCCCCCCCC(=O)OCC(O)CO (configuration not stated) | inactive | inactive | inactive | inactive | inactive | – | inactive | inactive | – | – | – | – | – | – | inactive
O=C(CCS)OCC(COC(=O)CCS)(COC(=O)CCS)COC(=O)CCS | inactive | inactive | inactive | inactive | – | inactive | inactive | inactive | – | – | – | – | – | – | –
O=C(O)CCC(=O)OC[C@@H](NC(=O)C(Cl)Cl)[C@H](O)c1ccc([N+](=O)[O-])cc1 | 19 µM (active) | 12 µM (active) | – | inactive | inactive | – | inactive | – | – | – | – | – | – | – | inactive
FC(F)(F)C(F)(F)C(F)(F)C(F)(F)CCI | inactive | inactive | inactive | inactive | inactive | inactive | inactive | inactive | – | – | – | – | – | – | inactive
CC1CCCO1 (configuration not stated) | inactive | inactive | inactive | inactive | inactive | inactive | inactive | inactive | – | – | – | – | – | – | inactive
COc1ccc(/C=C/C(=O)c2ccc(OC)cc2OC)cc1 | inactive | – | inactive | inactive | inactive | inactive | inactive | inactive | – | – | – | – | – | – | –
O=NN(CCCl)C(=O)NCCCl | 5.35 µM (active) | – | – | inactive | inactive | inactive | inactive | – | – | – | – | – | – | – | inactive
Nc1c(Cl)cc(Cl)cc1[N+](=O)[O-] | inactive | – | inactive | inactive | inactive | inactive | inactive | – | – | – | – | – | – | – | inactive
COc1ccc2nc(S(=O)Cc3ncc(C)c(OC)c3C)[nH]c2c1 (configuration not stated) | inactive | inactive | inactive | inactive | 21.6 µM (active) and inactive | inactive | inactive | inactive | – | – | – | – | – | – | 24.3 µM (active) and inactive
O=C1c2ccccc2C(=O)c2c(O)ccc(O)c21 | inactive | 24.5 µM (active) | – | inactive | inactive | 30.9 µM (active) | inactive | 21.9 µM (active) | – | – | – | – | – | – | inactive
CC(=O)OCCC1CCCCC1 | inactive | – | – | inactive | inactive | inactive | inactive | inactive | – | – | – | – | – | – | inactive
C/C(C=O)=C\c1ccccc1 | inactive | inactive | inactive | inactive | inactive | inactive | inactive | inactive | – | – | – | – | – | – | inactive
COc1cc(OC)c2ccc(=O)oc2c1 | inactive | inactive | inactive | inactive | inactive | inactive | – | inactive | – | – | – | – | – | – | inactive
